# Biological target: DHX35
# Experiment: pooled miR-30 sensor sort-seq; sequence = guide strand
# Conditions: shRNA
# Further: reference of the scale not given here.
row,Sequence,sensor-assay potency score (higher = more potent)
1,ATAAGGGTTGTAAACAACCGTT,-1.1
2,TAGGCGACAGTCTTTGTCCAGA,-0.612
3,TAAAATATGATTCCTAAGCTTG,-0.148
4,TTGAAACTTGACAAGAAGCTTT,0.0953
5,TAGAATGAAACCTCGCTGCATT,-0.528

# Biological target: DICER1
# Experiment: as above
# Conditions: shRNA
row,Sequence,sensor-assay potency score (higher = more potent)
1,TTCCACAGTGACTCTGACCTTC,0.615
2,TTAGATTGAACATAGGATCGAT,0.532
3,TTAAAGTAGAATCTCTTTCTTT,0.229
4,TTATTCTTGAATCTGTAGTTGA,0.19
5,TGTAACTTCGACCAACACCTTT,-0.933
6,TTATTTTGTCTGTATCCGCTAA,-0.197
7,TTTGATTGTAAGAAAGACCATT,-0.387
8,TATAAATCTGATATGTTCCTGA,0.759
9,TTGTTTTATAATATTCTGCAAA,-0.989
10,TTTTCTTTACAAAAGCTCCTGA,0.34
11,TAGATTGAACATAGGATCGATA,-1.08
12,TTGACCAAGAACACCGTCCTTT,0.276

# Biological target: DIRAS3
# Experiment: as above
# Conditions: shRNA
row,Sequence,sensor-assay potency score (higher = more potent)
1,TTGCCGTCGCCACTCTTGCTGT,-1.2
2,TAACATAGTGAAATGAGTCCAC,0.953
3,TTGTCAAGCAGCTTCTCAGTGG,-0.353
4,TACATCATGCTACATTTTGTTC,-1.42
5,TACTTTAAATACATCATGCTAC,-0.338
6,TTTAAATACATCATGCTACATT,-0.644
7,TTCCACTCCATCGCACAGGTGG,-0.748
8,TATACGTATTGACAACATGGAT,-1.16
9,TTGTTACCTTTGATCTTGCAGA,-0.643
10,TTACAGTCCAAACAACAGCACA,-1.35
11,TAATCTCTGATCTTCCTGTGGG,0.371

# Biological target: DLAT
# Experiment: as above
# Conditions: shRNA
row,Sequence,sensor-assay potency score (higher = more potent)
1,TATCTTATTAAGTTCTTTCCGT,0.0125
2,TTTTAAATCTGTTACTTCGGTT,-0.836
3,TAGAAAGGTAATAATGAGGTAT,-0.0638
4,TTTGATTGCATTAATCGCTGTG,0.738
5,ATATCTGTGAAGACACCTGTAG,-0.267
6,TTTGTCTTATAACTGTGTCCAT,-0.255
7,TTGTCTTATAACTGTGTCCATC,-1.31
8,TTGTGTAAGATCAATCCCTTTC,-0.362
9,TAATCGCTGTGCAATAACCCGA,-0.457
10,TTGATTGCATTAATCGCTGTGC,0.199
11,TCTTTTTCTACAATGATACAGA,-0.772
12,TTGCTGATTGGGATATCTGTGA,-0.131
